In PubChem BioAssay AID1159580 (chemical genetic matrix, 2015):
In all, about 5,500 compounds went through this assay and about 2,000 (36%) were called active. Not shown: some 18% with an inconclusive outcome. Some of the results follow. Unmarked numbers belong to inactive results. Rule as the data show it: active = normalized growth mostly below about 0.91 (no sharp cut-off); inconclusive = no clear call, values can overlap the other calls; inactive = mostly above about 0.92.

Test: chemical genetic growth profiling, strain panel (AID 1159580);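 also: tested at 20 µM; growth read once vehicle control cultures reached saturation at 30 °C; 1 = growth at the plate median or of vehicle wells; lower values mean less growth of the strain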
Conditions: growth OD

For `CCOC(=O)C1=C[C@]2(CC)CCCN3CCc4c(n1c1ccccc41)[C@@H]32`, the normalized growth (S. cerevisiae deletion strains, locus YKL009W, strain mrt4, stronger effect = lower value) was 0.964, the normalized growth (S. cerevisiae deletion strains, locus YKL068W, stronger effect = lower value) was 0.988 and the normalized growth (S. cerevisiae deletion strains, locus YKL085W, strain MDH1 (second series), stronger effect = lower value) was 0.992. For the same molecule, the normalized growth (S. cerevisiae deletion strains, locus YKL085W, strain MDH1, stronger effect = lower value) was 0.992, the normalized growth (S. cerevisiae deletion strains, locus YKL160W, strain elf1, stronger effect = lower value) was 1.03 and the normalized growth (S. cerevisiae deletion strains, locus YKL190W, strain CNB1, stronger effect = lower value) was 0.982. The normalized growth (S. cerevisiae deletion strains, locus YKR001C, strain vps1, stronger effect = lower value) was 0.933, the normalized growth (S. cerevisiae deletion strains, locus YKR026C, strain gcn3, stronger effect = lower value) was 1.01 and the normalized growth (S. cerevisiae deletion strains, locus YKR091W, strain srl3, stronger effect = lower value) was 1.01. It also gave a normalized growth (S. cerevisiae deletion strains, locus YLL001W, strain dnm1, stronger effect = lower value) of 1.03, a normalized growth (S. cerevisiae deletion strains, locus YLL026W, stronger effect = lower value) of 1.02 and a normalized growth (S. cerevisiae deletion strains, locus YLL041C, strain sdh2, stronger effect = lower value) of 1.02. It also gave a normalized growth (S. cerevisiae deletion strains, locus YLR027C, strain aat2, stronger effect = lower value) of 1.02, a normalized growth (S. cerevisiae deletion strains, locus YLR039C, strain RIC1, stronger effect = lower value) of 0.924 and a normalized growth (S. cerevisiae deletion strains, locus YLR058C, strain SHM2, stronger effect = lower value) of 0.963. It also gave a normalized growth (S. cerevisiae deletion strains, locus YLR102C, strain apc9, stronger effect = lower value) of 0.969, a normalized growth (S. cerevisiae deletion strains, locus YLR113W, strain HOG1, stronger effect = lower value) of 1.01 and a normalized growth (S. cerevisiae deletion strains, locus YLR221C, strain rsa3, stronger effect = lower value) of 1.02. For the same molecule, the normalized growth (S. cerevisiae deletion strains, locus YLR258W, strain gsy2, stronger effect = lower value) was 1.02, the normalized growth (S. cerevisiae deletion strains, locus YLR262C, strain YPT6 (second series), stronger effect = lower value) was 0.996 and the normalized growth (S. cerevisiae deletion strains, locus YLR262C, strain YPT6, stronger effect = lower value) was 0.852. For the same molecule, the normalized growth (S. cerevisiae deletion strains, locus YLR268W, strain sec22, stronger effect = lower value) was 0.923, the normalized growth (S. cerevisiae deletion strains, locus YLR320W, strain mms22, stronger effect = lower value) was 0.986 and the normalized growth (S. cerevisiae deletion strains, locus YLR330W, strain CHS5, stronger effect = lower value) was 0.992. For the same molecule, the normalized growth (S. cerevisiae deletion strains, locus YLR342W, strain FKS1 (second series), stronger effect = lower value) was 0.928, the normalized growth (S. cerevisiae deletion strains, locus YLR342W, strain FKS1, stronger effect = lower value) was 1.01 and the normalized growth (S. cerevisiae deletion strains, locus YLR357W, strain rsc2, stronger effect = lower value) was 1.07. For the same molecule, the normalized growth (S. cerevisiae deletion strains, locus YLR370C, strain arc18, stronger effect = lower value) was 1.02, the normalized growth (S. cerevisiae deletion strains, locus YLR371W, strain rom2, stronger effect = lower value) was 0.985 and the normalized growth (S. cerevisiae deletion strains, locus YLR384C, strain iki3, stronger effect = lower value) was 1.04. The normalized growth (S. cerevisiae deletion strains, locus YLR418C, strain cdc73, stronger effect = lower value) was 0.915, the normalized growth (S. cerevisiae deletion strains, locus YML016C, strain PPZ1, stronger effect = lower value) was 0.985 and the normalized growth (S. cerevisiae deletion strains, locus YML032C, strain rad52, stronger effect = lower value) was 0.95. The normalized growth (S. cerevisiae deletion strains, locus YML120C, strain ndi1, stronger effect = lower value) was 1.01, the normalized growth (S. cerevisiae deletion strains, locus YML124C, strain tub3, stronger effect = lower value) was 0.979 and the normalized growth (S. cerevisiae deletion strains, locus YMR058W, strain fet3, stronger effect = lower value) was 1.02. It also gave a normalized growth (S. cerevisiae deletion strains, locus YMR078C, strain ctf18, stronger effect = lower value) of 0.977, a normalized growth (S. cerevisiae deletion strains, locus YMR125W, strain sto1, stronger effect = lower value) of 1.02 and a normalized growth (S. cerevisiae deletion strains, locus YMR129W, stronger effect = lower value) of 1.02. The normalized growth (S. cerevisiae deletion strains, locus YMR205C, strain PFK2, stronger effect = lower value) was 0.995, the normalized growth (S. cerevisiae deletion strains, locus YMR223W, strain ubp8, stronger effect = lower value) was 0.961 and the normalized growth (S. cerevisiae deletion strains, locus YMR231W, strain pep5, stronger effect = lower value) was 1.02. The normalized growth (S. cerevisiae deletion strains, locus YMR263W, strain SAP30, stronger effect = lower value) was 0.987, the normalized growth (S. cerevisiae deletion strains, locus YMR307W, strain GAS1, stronger effect = lower value) was 1.01 and the normalized growth (S. cerevisiae deletion strains, locus YNL067W, strain RPL9B, stronger effect = lower value) was 0.949. The normalized growth (S. cerevisiae deletion strains, locus YNL071W, strain lat1, stronger effect = lower value) was 1.01, the normalized growth (S. cerevisiae deletion strains, locus YNL128W, strain TEP1, stronger effect = lower value) was 0.988 and the normalized growth (S. cerevisiae deletion strains, locus YNL183C, strain NPR1, stronger effect = lower value) was 0.947. For the same molecule, the normalized growth (S. cerevisiae deletion strains, locus YNL209W, strain ssb2, stronger effect = lower value) was 1.05, the normalized growth (S. cerevisiae deletion strains, locus YNL233W, strain BNI4, stronger effect = lower value) was 0.931 and the normalized growth (S. cerevisiae deletion strains, locus YNL248C, strain rpa49, stronger effect = lower value) was 1.05. For the same molecule, the normalized growth (S. cerevisiae deletion strains, locus YNL250W, strain rad50, stronger effect = lower value) was 0.978, the normalized growth (S. cerevisiae deletion strains, locus YNL271C, strain bni1, stronger effect = lower value) was 0.981 and the normalized growth (S. cerevisiae deletion strains, locus YNL298W, strain CLA4, stronger effect = lower value) was 0.98. The normalized growth (S. cerevisiae deletion strains, locus YNL307C, strain MCK1, stronger effect = lower value) was 0.879 (active), the normalized growth (S. cerevisiae deletion strains, locus YNL322C, strain KRE1 (second series), stronger effect = lower value) was 1.02 and the normalized growth (S. cerevisiae deletion strains, locus YNL322C, strain KRE1, stronger effect = lower value) was 0.986. For the same molecule, the normalized growth (S. cerevisiae deletion strains, locus YNR049C, strain mso1, stronger effect = lower value) was 1.02, the normalized growth (S. cerevisiae deletion strains, locus YNR052C, strain pop2, stronger effect = lower value) was 0.979 and the normalized growth (S. cerevisiae deletion strains, locus YOL006C, strain TOP1, stronger effect = lower value) was 0.803. For the same molecule, the normalized growth (S. cerevisiae deletion strains, locus YOL012C, strain htz1) was 0.935, the normalized growth (S. cerevisiae deletion strains, locus YOL147C, strain pex11, stronger effect = lower value) was 0.984 and the normalized growth (S. cerevisiae deletion strains, locus YOR001W, strain rrp6, stronger effect = lower value) was 1.02. For the same molecule, the normalized growth (S. cerevisiae deletion strains, locus YOR061W, strain CKA2, stronger effect = lower value) was 0.964, the normalized growth (S. cerevisiae deletion strains, locus YOR069W, strain VPS5, stronger effect = lower value) was 0.986 and the normalized growth (S. cerevisiae deletion strains, locus YOR070C, strain gyp1, stronger effect = lower value) was 1.01. For the same molecule, the normalized growth (S. cerevisiae deletion strains, locus YOR080W, strain dia2, stronger effect = lower value) was 1.03, the normalized growth (S. cerevisiae deletion strains, locus YOR083W, strain WHI5, stronger effect = lower value) was 1.01 and the normalized growth (S. cerevisiae deletion strains, locus YOR106W, strain vam3, stronger effect = lower value) was 1.04. For the same molecule, the normalized growth (S. cerevisiae deletion strains, locus YOR136W, strain idh2, stronger effect = lower value) was 0.978, the normalized growth (S. cerevisiae deletion strains, locus YOR144C, strain elg1, stronger effect = lower value) was 0.994 and the normalized growth (S. cerevisiae deletion strains, locus YOR184W, strain ser1, stronger effect = lower value) was 0.859 (active). The normalized growth (S. cerevisiae deletion strains, locus YOR231W, strain MKK1, stronger effect = lower value) was 1.02, the normalized growth (S. cerevisiae deletion strains, locus YOR265W, strain rbl2, stronger effect = lower value) was 1.02 and the normalized growth (S. cerevisiae deletion strains, locus YOR270C, strain vph1, stronger effect = lower value) was 0.957. For the same molecule, the normalized growth (S. cerevisiae deletion strains, locus YOR290C, strain snf2, stronger effect = lower value) was 1.01, the normalized growth (S. cerevisiae deletion strains, locus YOR316C, strain cot1, stronger effect = lower value) was 0.974 and the normalized growth (S. cerevisiae deletion strains, locus YPL051W, strain arl3, stronger effect = lower value) was 1.01. It also gave a normalized growth (S. cerevisiae deletion strains, locus YPL055C, strain LGE1, stronger effect = lower value) of 0.887, a normalized growth (S. cerevisiae deletion strains, locus YPL078C, strain atp4, stronger effect = lower value) of 1.01 and a normalized growth (S. cerevisiae deletion strains, locus YPL106C, strain sse1, stronger effect = lower value) of 1.03. For the same molecule, the normalized growth (S. cerevisiae deletion strains, locus YPL240C, strain hsp82, stronger effect = lower value) was 1.04, the normalized growth (S. cerevisiae deletion strains, locus YPL256C, strain CLN2, stronger effect = lower value) was 0.999 and the normalized growth (S. cerevisiae deletion strains, locus YPR119W, strain clb2, stronger effect = lower value) was 0.986. It also gave a normalized growth (S. cerevisiae deletion strains, locus YPR141C, strain kar3, stronger effect = lower value) of 0.986, a normalized growth (S. cerevisiae deletion strains, locus YPR163C, strain tif3, stronger effect = lower value) of 0.936 and a normalized growth (S. cerevisiae deletion strains, locus YPR167C, strain met16, stronger effect = lower value) of 0.989. It also gave a normalized growth (S. cerevisiae deletion strains, strain wtn01, stronger effect = lower value) of 0.993 and a normalized growth (S. cerevisiae strains, strain wild type, stronger effect = lower value) of 0.974.
